# Laboratory results reported in PubChem BioAssay (NCATS).
# Active and inactive are the calls of the source. Calls follow the shape of the dose curve; as a rule, active = well fitted curve in the direction sought with a large enough effect; inconclusive = small, poorly fitted or top-dose-only effect, or another doubt; inactive = no such curve, though single readings can be large or run the other way.
# Experiment: qHTS for compounds that reverse cellular toxicity of Amyloid beta (A-beta) peptide in yeast: LOPAC Validation Assay (AID 720559)
# Conditions: yeast expressing A-beta; Potency: rescue of growth toxicity; series mostly up to 46.1 µM; growth rescue, positive = activation: at the top concentration
# Description: The A-beta peptide is produced by the processing of the amyloid precursor protein (APP) by two proteases, beta and gamma secretases. […] A-beta42 is regarded as the most amyloidogenic form due to its hydrophobicity; however, precisely how A-beta42 induces neurotoxicity is unclear. To understand further this biology and its potential therapeutic implications for human neurodegenerative disease, a quantitative high-throughput screen for compounds that reverse the cellular toxicity of the A-beta peptide was developed.
# A yeast based screen was used because it recapitulates the salient feature of protein mis-folding disorder accurately. This cell-based phenotypic screen provides a significant, unbiased advantage by letting the compounds and models inform us which proteins or pathways are most relevant. The ideal chemical candidates would therefore have activity in both our primary yeast and secondary neuronal toxicity assays, as well as in mouse models. They will be valuable tools for dissecting diverse protein homeostasis pathologies and could potentially become the focus for future pre-clinical development. For this […] assay, inhibition of A-beta rescues the toxic effect in the yeast cell, resulting in increase of signals.
# NIH Chemical Genomics Center [NCGC]
# NIH Molecular Libraries Probe Centers Network [MLPCN]
# Assay Submitter (PI): Susan Lindquist, Whitehead Institute, Massachusetts Institute of Technology
# [1] Vassar R,et al (1999). Beta-secretase cleavage of Alzheimer's amyloid precursor protein by the transmembrane aspartic protease BACE. Science. 286: 735-741.
# [2] Yan R, et al (1999). Membrane-anchored aspartyl protease with Alzheimer's disease beta-secretase activity. Nature.
# Two and a half microliter / well of yeast growth medium were dispensed in a 1536 assay plate. Compounds were pinned using the Kalypsys robotic system followed by addition of 2.5 uL / well yeast solution. The assay plates were incubated at 30 C. After 48 hr, the absorbance signal at 600 nm was obtained using the PerkinElmer ViewLux plate reader to assess yeast growth. The data was normalized to the positive control of an equimolar mixture of ferric chloride (FeCl3) and clioquinol and to the negative control DMSO.
row,Compound,"growth rescue, positive = activation"
1,CCNC(=O)[C@H]1O[C@@H](n2cnc3c(N)nc(NCCc4ccc(CCC(=O)O)cc4)nc32)[C@H](O)[C@@H]1O,0.697% (inactive)
2,CCCCCCCCCCCCCCCCCC(=O)OC(CC(=O)O)C[N+](C)(C)C (stereo not given),-60.5% (inactive)
3,O=C1/C(=C/c2ccsc2)CC/C1=C\c1cccs1,0.143% (inactive)
4,COc1cc(C(O)CO)ccc1OS(=O)(=O)O (stereo not given),0.452% (inactive)
5,O=C(O)CNC(=O)C(CS)Cc1ccccc1 (stereo not given),-3.41% (inactive)
6,COc1ccc(NC(=O)/C=C/c2ccc(Cl)cc2)cc1,-6.42% (inactive)
7,NCCCS(=O)(=O)O,-3.46% (inactive)
8,N#C/C(=C\c1ccc(-c2cc(Cl)ccc2Cl)o1)C(=O)Nc1cccc2ncccc12,-2.66% (inactive)
9,C[N+](C)(C)CCOP(=O)(O)OP(=O)([O-])OC[C@H]1O[C@@H](n2ccc(N)nc2=O)[C@H](O)[C@@H]1O,-2.16% (inactive)
10,Clc1ccc(N2CCN(Cc3cc4ccccn4n3)CC2)cc1,-1.76% (inactive)
11,C=C[C@@H]1CN2CC[C@@H]1C[C@H]2[C@H](O)c1ccnc2ccc(OC)cc12,-1.97% (inactive)
12,CCCCCC(O)c1cccc(OCc2ccc3ccccc3n2)c1 (stereo not given),-16.1% (inactive)
13,N.N.N.N.N.N.N.N.N.N.N.N.N.N.O.O.[Ru+4].[Ru+5].[Ru+5],-60.8% (inactive)
14,NC(=O)C(=O)O,3.13% (inactive)
15,O=C(Nc1cccc(C(=O)Nc2ccc(S(=O)(=O)O)c3cc(S(=O)(=O)O)cc(S(=O)(=O)O)c23)c1)Nc1cccc(C(=O)Nc2ccc(S(=O)(=O)O)c3cc(S(=O)(=O)O)cc(S(=O)(=O)O)c23)c1,-9.07% (inactive)
16,C=CC(C)=C[C@@]1(C)SC(=O)C(C)=C1O,-3.3% (inactive)
17,CN1CCc2cccc3c2C1Cc1ccc(O)c(O)c1-3 (stereo not given),-2.21% (inactive)
18,C#CCN1C(C)=C(C(=O)OC)C(c2cccc([N+](=O)[O-])c2)C(C(=O)OCC)=C1C (stereo not given),-2.4% (inactive)
19,N#C/C(=C\c1ccc(O)c(O)c1)C(=O)c1ccc(O)c(O)c1,-8.89% (inactive)
20,OC[C@H]1O[C@@H](n2cnc3c(NC4CCCCC4)ncnc32)[C@H](O)[C@@H]1O,-5.53% (inactive)

row,Compound,"growth rescue, positive = activation"
1,NCCSSCCN,1.57% (inactive)
2,CCN(CC)c1ncnc2c1ncn2[C@@H]1O[C@H](COP(=O)(O)OP(=O)(O)C(Br)(Br)P(=O)(O)O)[C@@H](O)[C@H]1O,-2.74% (inactive)
3,NC[C@H]1O[C@@H](n2cnc3c(N)ncnc32)[C@H](O)[C@@H]1O,18.8% (inactive)
4,NC[C@@H]1O[C@H](C23CC4CC(CC(C4)C2)C3)Cc2c1ccc(O)c2O,-2.71% (inactive)
5,CNC(=O)[C@H]1O[C@@H](n2cnc3c(NCc4cccc(I)c4)ncnc32)[C@H](O)[C@@H]1O,-1.32% (inactive)
6,CN=c1nc(-c2ccccc2)n(-c2ccccc2)s1,6.35% (inactive)
7,CN(C)C(N)=NCCC[C@H](N)C(=O)O,-6.17% (inactive)
8,CC(N)C(=O)OC(C)(C)Cc1ccc(Cl)cc1 (stereo not given),1.15% (inactive)
9,CCOC(=O)C1=C(C)NC(C)=C(C(=O)OCC)C1c1c(F)c(F)c(F)c(F)c1F,-20% (inactive)
10,O=C(CCCCCN1CCN(c2ccccc2-c2ccccc2)CC1)NC1CCCc2ccccc21 (stereo not given),-5.57% (inactive)
11,COc1ccc(/C=C/C(=O)Nc2ccccc2C(=O)O)cc1OC,-7.87% (inactive)
12,COC1=C(OC)C(=O)c2ccccc2C1=O,-52.1% (inactive)
13,CCCN(CC1CC1)c1nc(C)nc(Nc2c(Cl)cc(Cl)cc2Cl)c1Cl,-22.6% (inactive)
14,CN(C)CCCO[C@@H]1[C@H]2OC(C)(C)O[C@H]2O[C@@H]1[C@H](O)CO,-0.287% (inactive)
15,OC[C@H]1O[C@@H](n2cnc3c(NC4CCCC4)ncnc32)[C@H](O)[C@@H]1O,1.68% (inactive)
16,COc1ccccc1CNCCCCCCNCCCCCCCCNCCCCCCNCc1ccccc1OC,-0.969% (inactive)
17,Nc1nc(Cl)nc2c1ncn2[C@@H]1O[C@H](CO)[C@@H](O)[C@H]1O,-2.44% (inactive)
18,O=c1[nH]c2cc([N+](=O)[O-])c([N+](=O)[O-])cc2[nH]c1=O,-2.74% (inactive)
19,CCCCC/C=C\CC(O)/C=C/c1cccc(CC(O)CCCCO)n1 (stereo not given),-6.39% (inactive)
20,CC(=O)N[C@H](C(=O)O)C(C)(C)SN=O,2.2% (inactive)
